Reference: PubChem BioAssay (NCATS)
Records with an inconclusive call do not appear. The source made the active and inactive calls. Calls follow the shape of the dose curve; as a rule, active = well fitted cell-killing curve with a large enough effect; inconclusive = small, poorly fitted or top-dose-only effect, or effect the other way; inactive = flat fitted curve, though single readings scatter.

Test system: Tov-21-G
Experiment: Primary qHTS to identify gynecologic anti-cancer compounds using libraries of approved drugs and bioactive compounds (AID 1345084); also: nearly all actives have a fitted effect of over 55% in size
Settings: Gynecologic cancer cell panel viability, ATPlite luminescence, 48 h; series mostly up to 57.5 µM; activity change, negative = cytotoxicity: at the top concentration
In short: (§1)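 Five-point cytotoxicity, 48 h drug exposure at 37 C, 5% CO2, on cells seeded 16 h beforehand. ATP content read by ATPlite luminescence.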
% is scaled to controls: 0 for no effect and ±100 for the full control effect; potency is read from the fitted curve at half-maximal effect.

Row | Compound | activity change, negative = cytotoxicity | Potency
1 | Cc1ccc(NC(=O)c2ccc(CN3CC[C@H](N(C)C)C3)c(C(F)(F)F)c2)cc1Nc1nccc(-c2cncnc2)n1 | -23.5% [at 25.3 µM] (inactive) | –
2 | CCOC(=O)C(CCc1ccccc1)NC(C)C(=O)N1C(=O)N(C)CC1C(=O)O (stereo not drawn) | 1.75% (inactive) | –
3 | C[C@H]1[C@H](O)O[C@@H]2O[C@@]3(C)CC[C@H]4[C@H](C)CC[C@@H]1[C@@]24OO3 | – | 28.2 µM (active)
4 | C1CCC[C@H]2CCCN3CC[C@@H](CCCCCC[C@@H]4CCCN5CC[C@@H](CC1)O[C@@H]45)O[C@@H]23 | 5.89% [at 0.155 µM] (inactive) | –
5 | CCCCc1ccc(C(=O)Nc2cc(-c3ccc(Cl)cc3)nn2-c2ccc(Cl)cc2)cc1 | 16.2% (inactive) | –
6 | CN1CCC(Nc2nc(Nc3ccc(Oc4ccccc4)cc3)c3c(=O)[nH]cc(Br)c3n2)CC1 | -7.06% (inactive) | –
7 | C=C(C(=O)O)C1CC2=C(C)CCCC2(C)C[C@@H]1O (stereo partly drawn) | -8.9% (inactive) | –
8 | C[C@@H]1CCC2C(C)(C)[C@H](O)CC[C@]2(C)[C@@]12Cc1c(O)cc3c(c1O2)CN([C@@H](CCC(=O)O)C(=O)O)C3=O (stereo partly drawn) | 3.66% [at 25.3 µM] (inactive) | –
9 | CC(C)[N+]1(C)C2CCC1CC(OC(=O)C(CO)c1ccccc1)C2 (stereo not drawn) | 20.1% (inactive) | –
10 | OC[C@H]1O[C@@H](O[C@H]2[C@H](OCCc3ccccc3)O[C@H](CO)[C@@H](O)[C@@H]2O)[C@H](O)[C@@H](O)[C@@H]1O | 15.7% [at 25.3 µM] (inactive) | –
11 | CC(=O)OC1C(O)CC2(C)C(CCC(C)C23Cc2c(O)cc(CO)c(C=O)c2O3)C1(C)C (stereo not drawn) | -20.4% [at 25.3 µM] (inactive) | –
12 | CC1(C)CC(=O)C2=C(C1)NC(=S)NC2c1cccc(O)c1 (stereo not drawn) | – | 1.26 µM (active)
13 | COc1ccc(C(=O)Nc2ncc(-c3ccc(C(=O)O)cc3)s2)cc1 | – | 14.1 µM (active)
14 | C=CC(C)(C)c1[nH]c2cc3c(cc2c1CC1NC(=O)C2=CCCN2C1=O)C=CC(C)(C)O3 (stereo not drawn) | -1.21% [at 25.3 µM] (inactive) | –
15 | Cc1cc2c(F)c(Oc3ncnn4cc(OCC(C)O)c(C)c34)ccc2[nH]1 (stereo not drawn) | -22.3% (inactive) | –
16 | Cc1cc(N2CCN([C@@H]3CN[C@H](C(=O)N4CCSC4)C3)CC2)n(-c2ccccc2)n1 | 0.673% (inactive) | –
17 | CC(=O)O[C@@H]1[C@@H](OC(=O)/C=C/c2ccccc2)[C@@H](OC(C)=O)[C@H](O[C@H]2[C@@H]3C=CO[C@@H](O[C@@H]4O[C@H](CO)[C@@H](O)[C@H](O)[C@H]4O)[C@@H]3[C@@]3(CO)O[C@@H]23)O[C@H]1C | -6.45% [at 25.3 µM] (inactive) | –
18 | C=C1CCC2C(C)(C)CCC[C@]2(C)[C@H]1C/C=C(\CO)C(=O)C(=O)O (stereo partly drawn) | -0.675% [at 38.5 µM] (inactive) | –
19 | C=C[C@@]12COC(=O)C(=C)C1[C@@H](O)[C@H](C(=C)C(=O)OC)[C@@H](OC(=O)C(=C)CO)C2 (stereo partly drawn) | -23.7% [at 25.3 µM] (inactive) | –
20 | CCOc1cc2ncc(C#N)c(Nc3ccc(F)c(Cl)c3)c2cc1NC(=O)/C=C/CN(C)C | – | 1 µM (active)
21 | COc1cc(N2CCC(N3CCN(C)CC3)CC2)ccc1Nc1ncc(Cl)c(-c2c[nH]c3ccccc23)n1 | – | 8.91 µM (active)
22 | C/C(=C\C=C\C(C)C1CCC2(C)C3CCC4C(C)(C)C(=O)CCC45CC35CCC12C)C(=O)O (stereo not drawn) | 5.34% [at 25.3 µM] (inactive) | –
23 | CC1CCC23COC(=O)C2=CC(O)CC3C1(C)CCC1=CC(O)OC1=O (stereo not drawn) | -5.89% [at 38.5 µM] (inactive) | –
24 | CC(=O)C1=C(C)N(c2cccc(C(F)(F)F)c2)C(=O)N[C@H]1c1ccc(C#N)nc1 | 3.34% [at 11.6 µM] (inactive) | –
25 | COC(=O)C1(C)c2[nH]c3ccccc3c2CCN1C(=O)CCl (stereo not drawn) | – | 22.4 µM (active)
26 | COc1cc2oc(-c3ccc(O)cc3O)cc2c(OC)c1CC=C(C)C | 0.991% [at 38.5 µM] (inactive) | –
27 | CC(C)(C)NS(=O)(=O)c1cncc(-c2cc(F)c3nc(N)nn3c2)c1 | 1.57% (inactive) | –
28 | O=C1NC2CCc3nc4ccccc4c(=O)n3C2=Nc2ccccc21 (stereo not drawn) | 2.37% [at 38.5 µM] (inactive) | –
29 | Cc1[nH]c2ccccc2c1C1=C(NCCc2ccc(F)cc2)C(=O)N(C)C1=O | 17.4% (inactive) | –

Test system: Tov112D
Experiment: as above
Settings: Gynecologic cancer cell panel viability, ATPlite luminescence, 48 h; series mostly up to 57.5 µM; activity change, negative = cytotoxicity: at the top concentration
In short: as §1

Row | Compound | activity change, negative = cytotoxicity | Potency
30 | Cc1ccc(NC(=O)c2ccc(CN3CC[C@H](N(C)C)C3)c(C(F)(F)F)c2)cc1Nc1nccc(-c2cncnc2)n1 | -2.55% [at 25.3 µM] (inactive) | –
31 | CCOC(=O)C(CCc1ccccc1)NC(C)C(=O)N1C(=O)N(C)CC1C(=O)O (stereo not drawn) | -1.5% (inactive) | –
32 | C1CCC[C@H]2CCCN3CC[C@@H](CCCCCC[C@@H]4CCCN5CC[C@@H](CC1)O[C@@H]45)O[C@@H]23 | 2.94% [at 0.155 µM] (inactive) | –
33 | CCCCc1ccc(C(=O)Nc2cc(-c3ccc(Cl)cc3)nn2-c2ccc(Cl)cc2)cc1 | -5.57% (inactive) | –
34 | COc1ncc(Nc2ncc([C@H](C)N3CCN(S(C)(=O)=O)CC3)cc2-c2nc(C)nc(N)n2)cc1F | -12.5% (inactive) | –
35 | CN1CCC(Nc2nc(Nc3ccc(Oc4ccccc4)cc3)c3c(=O)[nH]cc(Br)c3n2)CC1 | -21.9% (inactive) | –
36 | C=C(C(=O)O)C1CC2=C(C)CCCC2(C)C[C@@H]1O (stereo partly drawn) | 9.36% (inactive) | –
37 | C=C(C)C(=O)O[C@H]1CC2=CC(C/C(C)=C\[C@H]3OC(=O)C(=C)[C@H]13)OC2=O (stereo partly drawn) | -4.21% [at 38.5 µM] (inactive) | –
38 | C[C@@H]1CCC2C(C)(C)[C@H](O)CC[C@]2(C)[C@@]12Cc1c(O)cc3c(c1O2)CN([C@@H](CCC(=O)O)C(=O)O)C3=O (stereo partly drawn) | 2.88% [at 25.3 µM] (inactive) | –
39 | CC(C)[N+]1(C)C2CCC1CC(OC(=O)C(CO)c1ccccc1)C2 (stereo not drawn) | -16.2% (inactive) | –
40 | OC[C@H]1O[C@@H](O[C@H]2[C@H](OCCc3ccccc3)O[C@H](CO)[C@@H](O)[C@@H]2O)[C@H](O)[C@@H](O)[C@@H]1O | -0.0622% [at 25.3 µM] (inactive) | –
41 | CC(=O)OC12COC1CC(O)C1(C)C(=O)C(O)C3=C(C)C(OC(=O)C(O)C(NC(=O)OC(C)(C)C)c4ccccc4)CC(O)(C(OC(=O)c4ccccc4)C21)C3(C)C (stereo not drawn) | -29.8% (inactive) | –
42 | O=C1C=CC2OC(c3ccccc3)C(O)C2O1 (stereo not drawn) | -17.3% (inactive) | –
43 | COc1cc2c(cc1O)CC[C@H]1[C@@H]2CC[C@]2(C)[C@H](O)CC[C@@H]12 | – | 1 µM (active)
44 | CC(=O)OC1C(O)CC2(C)C(CCC(C)C23Cc2c(O)cc(CO)c(C=O)c2O3)C1(C)C (stereo not drawn) | -14.8% [at 25.3 µM] (inactive) | –
45 | CC1(C)CC(=O)C2=C(C1)NC(=S)NC2c1cccc(O)c1 (stereo not drawn) | – | 0.891 µM (active)
46 | COc1ccc(C(=O)Nc2ncc(-c3ccc(C(=O)O)cc3)s2)cc1 | – | 14.1 µM (active)

Row | Compound | activity change, negative = cytotoxicity | Potency
47 | C=CC(C)(C)c1[nH]c2cc3c(cc2c1CC1NC(=O)C2=CCCN2C1=O)C=CC(C)(C)O3 (stereo not drawn) | 0.11% [at 25.3 µM] (inactive) | –
48 | Cc1cc2c(F)c(Oc3ncnn4cc(OCC(C)O)c(C)c34)ccc2[nH]1 (stereo not drawn) | -25.3% (inactive) | –
49 | Cc1cc(N2CCN([C@@H]3CN[C@H](C(=O)N4CCSC4)C3)CC2)n(-c2ccccc2)n1 | -26.5% (inactive) | –
50 | CC(=O)O[C@@H]1[C@@H](OC(=O)/C=C/c2ccccc2)[C@@H](OC(C)=O)[C@H](O[C@H]2[C@@H]3C=CO[C@@H](O[C@@H]4O[C@H](CO)[C@@H](O)[C@H](O)[C@H]4O)[C@@H]3[C@@]3(CO)O[C@@H]23)O[C@H]1C | 1.54% [at 25.3 µM] (inactive) | –
51 | Cc1ccccc1-n1c([C@H](C)Nc2nc(N)nc3nc[nH]c23)nc2cccc(C)c2c1=O | 7.57% (inactive) | –
52 | C=C1CCC2C(C)(C)CCC[C@]2(C)[C@H]1C/C=C(\CO)C(=O)C(=O)O (stereo partly drawn) | -7.37% [at 38.5 µM] (inactive) | –
53 | C=C[C@@]12COC(=O)C(=C)C1[C@@H](O)[C@H](C(=C)C(=O)OC)[C@@H](OC(=O)C(=C)CO)C2 (stereo partly drawn) | -9.9% [at 25.3 µM] (inactive) | –
54 | COc1cc(N2CCC(N3CCN(C)CC3)CC2)ccc1Nc1ncc(Cl)c(-c2c[nH]c3ccccc23)n1 | – | 20 µM (active)
55 | C/C(=C\C=C\C(C)C1CCC2(C)C3CCC4C(C)(C)C(=O)CCC45CC35CCC12C)C(=O)O (stereo not drawn) | 0.87% [at 25.3 µM] (inactive) | –
56 | CC1CCC23COC(=O)C2=CC(O)CC3C1(C)CCC1=CC(O)OC1=O (stereo not drawn) | -4.67% [at 38.5 µM] (inactive) | –
57 | CC(=O)C1=C(C)N(c2cccc(C(F)(F)F)c2)C(=O)N[C@H]1c1ccc(C#N)nc1 | -8.52% [at 11.6 µM] (inactive) | –
58 | CCOc1cc(C(=O)N2CCC(N3CCN(C)CC3)CC2)ccc1Nc1ncc2c(n1)N(C1CCCC1)c1ccccc1C(=O)N2C | -22.1% (inactive) | –
59 | COc1cc2oc(-c3ccc(O)cc3O)cc2c(OC)c1CC=C(C)C | 4.81% [at 38.5 µM] (inactive) | –
60 | CC(C)(C)NS(=O)(=O)c1cncc(-c2cc(F)c3nc(N)nn3c2)c1 | 5.63% (inactive) | –
61 | O=C1NC2CCc3nc4ccccc4c(=O)n3C2=Nc2ccccc21 (stereo not drawn) | 5.21% [at 38.5 µM] (inactive) | –
62 | Cc1[nH]c2ccccc2c1C1=C(NCCc2ccc(F)cc2)C(=O)N(C)C1=O | -12.5% (inactive) | –
63 | OCC1OC(Oc2cc(O)cc(/C=C/c3ccc(O)cc3)c2)C(O)C(O)C1O (stereo not drawn) | -27.7% [at 38.5 µM] (inactive) | –
